High-throughput results as filed in PubChem BioAssay.
PPC-1+TRAIL kill: kills PPC-1 cancer cells in the presence of TRAIL; hit rate 0.41% among 220,000; PPC-1 cells + TRAIL, ATPLite viability luminescence; cell killing (% activity), % at 4 µM or 5 µM; AID 1443;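 active means cell killing above 50% in the first pass at 4 µM, then a duplicate retest at 5 µM averaging 50% or more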
SENP7 inh: inhibitors of human SENP7 protease | recombinant SENP7, Z-RLRGG-aminoluciferin luminescence, 40 min | hit rate 1.5% among 330,000 | Q9BQF6 | inhibition, % at 5 µM;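 active means inhibition above about 50% at the single test dose, limit read from the data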
SENP8 block-1: inhibitors of human SENP8 protease. AID 2540. inhibition, % at 10 µM. purified SENP8, Z-RLRGG-aminoluciferin cleavage, luminescence. Q96LD8. hit rate 1.2% among 330,000; in the data active means inhibition above about 50%
SENP6 inh: SENP6 protease inhibition | Recombinant SENP6 catalytic domain, aminoluciferin luminescence | inhibition, % at 10 µM | hit rate 1.8% among 330,000;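 active means inhibition above about 50% at the single tested dose, limit read from the data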
Target sequence (Q9GZR1 628-1112 limits assumed): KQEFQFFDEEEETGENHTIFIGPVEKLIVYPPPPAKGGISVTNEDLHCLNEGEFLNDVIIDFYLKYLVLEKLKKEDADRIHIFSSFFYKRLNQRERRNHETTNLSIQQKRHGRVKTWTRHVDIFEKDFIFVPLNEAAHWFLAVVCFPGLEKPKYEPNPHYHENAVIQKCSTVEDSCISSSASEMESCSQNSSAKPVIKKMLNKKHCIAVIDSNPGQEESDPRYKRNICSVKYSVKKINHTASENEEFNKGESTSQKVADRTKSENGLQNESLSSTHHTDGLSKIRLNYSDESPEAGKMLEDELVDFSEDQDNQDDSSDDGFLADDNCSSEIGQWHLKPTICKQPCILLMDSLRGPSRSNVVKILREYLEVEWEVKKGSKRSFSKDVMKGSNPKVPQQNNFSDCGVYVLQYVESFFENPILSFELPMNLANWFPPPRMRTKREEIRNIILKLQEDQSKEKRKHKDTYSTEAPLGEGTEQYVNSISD
SENP8 block-2: SENP8 (human) protease inhibition. Q96LD8. recombinant SENP8, Nedd8 substrate fluorescence. inhibition, % at 20 µM. hit rate 0.64% among 360,000. AID 602440; in the data active means inhibition mostly above about 40%, no sharp cut-off; inactive means mostly below about 27%
TRAIL sens C8: sensitizes caspase-8 expressing cells to TRAIL | NB7+C8 cells + TRAIL, ATPlite viability luminescence | inhibition (viability loss, TRAIL sensitization), % at 10 µM | hit rate 1% among 360,000;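 active means compounds causing at least 50% loss of cell viability in the single-dose screen, relative to plate controls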
SENP8 conf: confirmation of human SENP8 protease inhibitors; shares compounds with SENP7 inh; Recombinant SENP8, Z-RLRGG-aminoluciferin luminescence, 60 min; inhibition, % at 12.5 µM; hit rate 40% among 6,200;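 active means mean inhibition across replicates above about 50%, limit read from the data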
SENP6 conf: human SENP6 inhibition, confirmed | inhibition, % at 12.5 µM | shares compounds with SENP7 inh | recombinant SENP6, Z-RLRGG-aminoluciferin luminescence | hit rate 58% among 6,200
SENP7 confirm: confirmation of human SENP7 protease inhibitors; recombinant SENP7, Z-RLRGG-aminoluciferin luminescence, 40 min; AID 488917; inhibition, % at 12.5 µM; shares compounds with SENP7 inh; hit rate 69% among 6,200
Casp3 SENP sel: inhibits human caspase-3 in SENP selectivity test | hit rate 60% among 6,200 | inhibition, % at 12.5 µM | AID 488918 | shares compounds with SENP7 inh | purified caspase-3, Z-DEVD-aminoluciferin luminescence, 60 min;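 active means mean inhibition above about 50%, limit read from the data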
Luc interf: luminescence interference (SENP counter-screen); AID 488919; hit rate 39% among 6,200; inhibition, % at 12.5 µM; Pre-incubated SENP8/Z-RLRGG-aminoluciferin, luciferase luminescence interference; shares compounds with SENP7 inh;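 active means mean inhibition above about 50% when retested at one dose, limit read from the data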
Hits are given with their value; 0 = inactive; - = no result shown. This is a sample that favours compounds with a hit; in the whole collection about 3% have one here.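 How the source made its calls, unless noted: active means mean inhibition above about 50% in the one-dose retest (limit read from the data); inactive means the rest.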

SMILES	PPC-1+TRAIL kill	SENP7 inh	SENP8 block-1	SENP6 inh	SENP8 block-2	TRAIL sens C8	SENP8 conf	SENP6 conf	SENP7 confirm	Casp3 SENP sel	Luc interf
Cc1cc(C(=O)COC(=O)c2ccc[nH]c2=O)c(C)n1-c1ccc(Br)cc1	0	0	0	0	0	0	-	-	-	-	-
Cc1cc(C(=O)Nn2cnnc2)ccc1[N+](=O)[O-]	-	78	72	81	0	0	69	65	92	93	76
Cc1ccc2c(c1)COc1c3ccc(C(=O)N[C@@H](CO)C(C)C)cc3nn1-2	0	0	0	0	0	0	-	-	-	-	-
CN(Cc1ccccc1)C(=O)c1[nH]cnc1C(=O)NCC(=O)OCc1ccccc1	-	0	0	0	0	0	-	-	-	-	-
CCOC(=O)C1CCN(C(=O)c2cc3c(ccc4ccccc43)o2)CC1	-	56	56	73	0	0	69	67	81	53	55
N/C(=N\OC(=O)/C=C/c1ccc(Br)cc1)c1ccccn1	0	53	0	57	0	0	0	0	0	0	0
N#C/C(=N\Nc1ccc(Cl)c(Cl)c1)C(=O)C1CC1	0	77	93	96	0	0	92	98	100	87	0
COc1cccc(-c2cc(C(=O)N3CCCCCC3)no2)c1	0	0	0	66.7	0	0	62.2	60.8	85.3	62.4	0
COc1cc2nc(N(CCCN(C)C)C(=O)c3ccc(C(=O)c4ccccc4)cc3)sc2cc1OC	-	0	0	0	0	0	-	-	-	-	-
COc1cccc(-c2cn3nc(C)c(C)nc3n2)c1	0	0	59.5	82.9	0	0	90.4	93.1	100.9	97.1	61.0
COc1ccc(C2Nc3cccc4cccc(c34)N2)cc1	0	0	0	64	0	0	0	0	0	0	0
O=C(CC1Nc2ccccc2NC1=O)NCCc1ccccc1 (configuration not stated)	0	0	0	0	0	0	-	-	-	-	-
CC(=O)N1CCc2cc(Br)cc(S(=O)(=O)N3CCC(C(=O)O)CC3)c21	-	0	0	0	0	0	-	-	-	-	-
Cc1oc(-c2nc3ccccc3n2C)cc1C(=O)c1ccccc1	0	0	85.1	94.0	0	79.7	93.8	94.5	100.7	94.2	92.9
O=[N+]([O-])c1ccc(O)c(N=Cc2sc3ccccc3c2O)c1	0	-	-	-	0	0	-	-	-	-	-
Cn1cccc1C(=O)NC(=O)COC(=O)c1ccc(S(C)(=O)=O)c([N+](=O)[O-])c1	-	0	0	0	0	0	-	-	-	-	-
O=C(Nc1ccc(C#Cc2ccccc2)cc1)C1CC1	0	68	0	0	0	0	0	0	64	0	0
O=C(c1ccc(F)cc1)c1cc2ccccc2o1	0	67	51	84	0	0	0	0	84	57	0
O=C(CCN1C(=O)NC2(CCCC2)C1=O)Nc1ccc(Sc2ccc(Br)cc2)cc1	-	-	-	-	0	0	-	-	-	-	-
O=C(NC1CCCC1)C(c1cccnc1)N(C(=O)c1csnn1)c1ccccc1Cl (configuration not stated)	-	0	0	0	0	0	-	-	-	-	-
CCS(=O)(=O)Nc1cccc(C2=NN(S(=O)(=O)c3ccc(C)cc3)C(c3cccs3)C2)c1 (configuration not stated)	0	0	0	0	0	0	-	-	-	-	-
CCOC(=O)CNC(=O)CSc1ncnc2c1cnn2-c1ccccc1	0	0	0	0	0	0	-	-	-	-	-
Cc1ccc(NC(=O)c2ccc3c(c2)OCO3)cc1Cl	-	63	0	69	0	0	0	50	88	0	0
Cc1ccc(NC(=O)Nc2ccc3c(c2)OCO3)cc1F	-	0	0	0	0	0	-	-	-	-	-
CN1CCc2c(sc(NC(=O)c3ccc4ccccc4c3)c2C(N)=O)C1	-	68.4	66.5	61.9	0	0	59.0	61.4	88.2	61.2	0
CS(=O)(=O)N1N=C(c2cccs2)CC1c1ccccc1 (configuration not stated)	0	0	0	0	0	0	-	-	-	-	-
